# Calls of active or inactive are those of the source.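 The calls were made as follows: active = blocks over 70% of labeled estradiol binding at 10 µM, or over a set limit at 100 nM; inactive = the rest.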
# Target: Estrogen receptor beta (Homo sapiens) (UniProt Q92731)
# Assay: displacement of fluorescent estrogen from ERbeta – cell-based, Cos7 ERbeta-GFP, flow cytometry, primary screen (AID 1210);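 also: 0% = DMSO vehicle wells and 100% = complete loss of labeled estradiol signal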
# Conditions: fluorescent estrogen binding, stronger effect = higher value
# [1] = ligand binding inhibition, at 0.1 µM
# Estrogen receptor beta (Homo sapiens), sequence (Q92731 whole entry, looked up): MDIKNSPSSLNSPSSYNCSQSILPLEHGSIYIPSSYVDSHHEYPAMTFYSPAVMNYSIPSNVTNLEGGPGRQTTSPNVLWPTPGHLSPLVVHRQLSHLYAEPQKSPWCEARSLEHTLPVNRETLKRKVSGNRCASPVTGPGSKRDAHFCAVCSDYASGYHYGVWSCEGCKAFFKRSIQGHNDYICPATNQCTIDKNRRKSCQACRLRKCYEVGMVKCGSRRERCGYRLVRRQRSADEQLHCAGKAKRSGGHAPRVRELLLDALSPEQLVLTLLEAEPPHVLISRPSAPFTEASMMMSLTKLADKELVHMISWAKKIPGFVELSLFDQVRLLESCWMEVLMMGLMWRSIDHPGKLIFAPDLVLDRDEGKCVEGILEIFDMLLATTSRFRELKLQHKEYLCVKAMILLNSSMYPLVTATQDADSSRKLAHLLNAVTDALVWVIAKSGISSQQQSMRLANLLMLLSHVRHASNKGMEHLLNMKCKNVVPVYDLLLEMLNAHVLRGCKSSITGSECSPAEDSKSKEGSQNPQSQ
SMILES,inhibition (at 10 µM),inhibition [1] [%]
Cc1snc2sc(C(=O)c3ccc(Br)cc3)c(N)c12,26% (inactive),20
Cc1ccc(C(=O)Nc2nc(-c3cccnc3)cs2)o1,15% (inactive),43
ON=C1/C(=N\O)CC2(C/C1=N/O)OCCO2,28% (inactive),31
Cn1cccc1/C=C1\SC(=O)N(c2ccc(O)cc2)C1=O,31% (inactive),7
Oc1ccc(C2=Nn3c(nnc3-c3ccco3)SC2)cc1O,32% (inactive),1
Cc1cc(C2(c3ccc(O)c(C)c3)OC(=O)c3ccccc32)ccc1O,73% (active),29
O=C(COC(=O)c1cccc(S(=O)(=O)N2CCc3ccccc3C2)c1)NCc1ccco1,29% (inactive),5
O=C(O)c1cc(-c2ccco2)nc2ccc(Br)cc12,63% (inactive),9
O=C1CC(=O)N2N=C(c3ccc([N+](=O)[O-])cc3)SC2=N1,45% (inactive),19
O=C(COC(=O)CN1C(=O)c2ccccc2C1=O)Nc1ncc(Cl)cc1Cl,33% (inactive),16
CC(=O)Nc1nonc1-c1nc2ccccc2n1N(C(C)=O)C(C)=O,35% (active),70
Cc1ccc2[nH]c(=O)c(C3C(C#N)=C(N)Oc4c3ccc3cccnc43)cc2c1 (stereo not drawn),44% (inactive),24
O=S(=O)(NCCc1csc(-c2cccnc2)n1)c1ccc(Cl)s1,69% (active),78
COc1ccc2cc3c(N)nn(C(=O)Cc4ccc(Cl)cc4)c3nc2c1,37% (inactive),12
C/C=C/COC(=O)c1[nH]c2c(c1C)C(=O)CC(c1ccco1)C2 (stereo not drawn),53% (inactive),11
Cc1nnc(NC(=O)Cc2cccs2)s1,4% (inactive),22
Cc1ccccc1CSCC(=O)NC(=O)NCc1ccco1,27% (inactive),35
CCOc1cc(C2CC(=O)c3c(ccc4ccccc34)N2)ccc1O (stereo not drawn),19% (inactive),8
O=C(NC1CCN(C(=O)N2c3ccccc3Sc3ccccc32)CC1)c1ccccc1Cl,18% (inactive),23
